Legend:
Experiment in all cases: log2 ratio of Biotin-Ahx-Ub-VS probe labelling (fragment/DMSO); higher = less target engagement (more negative = stronger competition), active = hit call of the paper (q ≤ 0.05, log2 ratio ≤ -1)
Conditions in all cases: compound concentration: 200 uM; treatment time: 3 h
USP42 = target: T1, USP42 (UniProt Q9H9J4)
T1 sequence (whole entry): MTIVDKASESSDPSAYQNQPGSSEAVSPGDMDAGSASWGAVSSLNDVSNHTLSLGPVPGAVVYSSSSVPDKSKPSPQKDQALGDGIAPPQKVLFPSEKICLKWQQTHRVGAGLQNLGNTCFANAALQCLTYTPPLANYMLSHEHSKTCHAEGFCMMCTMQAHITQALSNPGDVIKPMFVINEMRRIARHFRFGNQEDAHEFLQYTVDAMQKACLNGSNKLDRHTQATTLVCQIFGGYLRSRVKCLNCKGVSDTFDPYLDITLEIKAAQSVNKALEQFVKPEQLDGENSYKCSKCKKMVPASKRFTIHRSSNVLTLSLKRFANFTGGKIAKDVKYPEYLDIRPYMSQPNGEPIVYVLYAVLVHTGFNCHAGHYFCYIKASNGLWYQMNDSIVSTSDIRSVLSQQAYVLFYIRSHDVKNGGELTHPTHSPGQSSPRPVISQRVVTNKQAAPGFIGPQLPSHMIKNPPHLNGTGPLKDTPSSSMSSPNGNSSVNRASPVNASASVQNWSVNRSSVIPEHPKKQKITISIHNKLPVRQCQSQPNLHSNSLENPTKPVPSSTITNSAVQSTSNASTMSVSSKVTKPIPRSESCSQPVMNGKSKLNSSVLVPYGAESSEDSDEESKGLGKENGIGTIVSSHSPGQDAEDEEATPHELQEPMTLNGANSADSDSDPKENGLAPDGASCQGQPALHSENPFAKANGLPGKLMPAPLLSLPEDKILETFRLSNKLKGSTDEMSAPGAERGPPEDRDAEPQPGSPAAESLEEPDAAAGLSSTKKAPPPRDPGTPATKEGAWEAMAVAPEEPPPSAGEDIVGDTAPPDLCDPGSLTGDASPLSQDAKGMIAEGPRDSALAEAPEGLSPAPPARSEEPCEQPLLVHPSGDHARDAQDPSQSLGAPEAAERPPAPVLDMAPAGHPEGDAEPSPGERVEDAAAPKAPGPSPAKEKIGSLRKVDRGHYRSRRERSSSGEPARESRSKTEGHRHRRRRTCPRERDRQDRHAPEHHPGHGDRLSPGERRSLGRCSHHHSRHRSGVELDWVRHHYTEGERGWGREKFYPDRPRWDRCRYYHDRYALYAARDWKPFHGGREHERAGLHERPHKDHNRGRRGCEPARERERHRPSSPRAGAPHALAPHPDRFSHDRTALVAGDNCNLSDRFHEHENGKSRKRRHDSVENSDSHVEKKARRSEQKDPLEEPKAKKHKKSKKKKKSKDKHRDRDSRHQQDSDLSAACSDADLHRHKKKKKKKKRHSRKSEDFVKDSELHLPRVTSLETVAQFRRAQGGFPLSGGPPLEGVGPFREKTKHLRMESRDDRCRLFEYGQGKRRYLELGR
Summary of the method: (§1)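 Labelled DUBs from HEK293T lysate were NeutrAvidin-enriched, digested with LysC and trypsin, and run by diaPASEF LC-MS/MS. Before that, each 495 µg sample in Tris/CHAPS/IGEPAL buffer with protease inhibitors was treated in triplicate with fragment at 200 µM or vehicle for 3 h, then with Biotin-Ahx-Ub-VS at 0.5 µM final for 1 h. Values are average log2 ratios of fragment over vehicle by unpaired t-test, based on global-median-normalised Spectronaut label-free quantities from proteins with ≥2 unique peptides.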

USP46 = USP46 (UniProt P62068)
USP46, sequence (P62068 whole entry): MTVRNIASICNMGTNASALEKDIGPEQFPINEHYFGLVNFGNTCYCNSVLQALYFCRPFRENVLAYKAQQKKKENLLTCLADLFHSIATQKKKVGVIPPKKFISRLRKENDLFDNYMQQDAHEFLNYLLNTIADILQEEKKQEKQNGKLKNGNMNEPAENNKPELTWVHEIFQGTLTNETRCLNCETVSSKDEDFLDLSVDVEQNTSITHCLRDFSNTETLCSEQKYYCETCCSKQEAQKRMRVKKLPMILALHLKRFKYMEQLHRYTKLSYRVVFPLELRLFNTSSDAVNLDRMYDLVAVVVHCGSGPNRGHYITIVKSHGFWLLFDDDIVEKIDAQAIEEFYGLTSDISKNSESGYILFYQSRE
Summary of the method: as §1

USP47 = target: T2, USP47 (UniProt Q96K76)
T2 sequence (whole entry): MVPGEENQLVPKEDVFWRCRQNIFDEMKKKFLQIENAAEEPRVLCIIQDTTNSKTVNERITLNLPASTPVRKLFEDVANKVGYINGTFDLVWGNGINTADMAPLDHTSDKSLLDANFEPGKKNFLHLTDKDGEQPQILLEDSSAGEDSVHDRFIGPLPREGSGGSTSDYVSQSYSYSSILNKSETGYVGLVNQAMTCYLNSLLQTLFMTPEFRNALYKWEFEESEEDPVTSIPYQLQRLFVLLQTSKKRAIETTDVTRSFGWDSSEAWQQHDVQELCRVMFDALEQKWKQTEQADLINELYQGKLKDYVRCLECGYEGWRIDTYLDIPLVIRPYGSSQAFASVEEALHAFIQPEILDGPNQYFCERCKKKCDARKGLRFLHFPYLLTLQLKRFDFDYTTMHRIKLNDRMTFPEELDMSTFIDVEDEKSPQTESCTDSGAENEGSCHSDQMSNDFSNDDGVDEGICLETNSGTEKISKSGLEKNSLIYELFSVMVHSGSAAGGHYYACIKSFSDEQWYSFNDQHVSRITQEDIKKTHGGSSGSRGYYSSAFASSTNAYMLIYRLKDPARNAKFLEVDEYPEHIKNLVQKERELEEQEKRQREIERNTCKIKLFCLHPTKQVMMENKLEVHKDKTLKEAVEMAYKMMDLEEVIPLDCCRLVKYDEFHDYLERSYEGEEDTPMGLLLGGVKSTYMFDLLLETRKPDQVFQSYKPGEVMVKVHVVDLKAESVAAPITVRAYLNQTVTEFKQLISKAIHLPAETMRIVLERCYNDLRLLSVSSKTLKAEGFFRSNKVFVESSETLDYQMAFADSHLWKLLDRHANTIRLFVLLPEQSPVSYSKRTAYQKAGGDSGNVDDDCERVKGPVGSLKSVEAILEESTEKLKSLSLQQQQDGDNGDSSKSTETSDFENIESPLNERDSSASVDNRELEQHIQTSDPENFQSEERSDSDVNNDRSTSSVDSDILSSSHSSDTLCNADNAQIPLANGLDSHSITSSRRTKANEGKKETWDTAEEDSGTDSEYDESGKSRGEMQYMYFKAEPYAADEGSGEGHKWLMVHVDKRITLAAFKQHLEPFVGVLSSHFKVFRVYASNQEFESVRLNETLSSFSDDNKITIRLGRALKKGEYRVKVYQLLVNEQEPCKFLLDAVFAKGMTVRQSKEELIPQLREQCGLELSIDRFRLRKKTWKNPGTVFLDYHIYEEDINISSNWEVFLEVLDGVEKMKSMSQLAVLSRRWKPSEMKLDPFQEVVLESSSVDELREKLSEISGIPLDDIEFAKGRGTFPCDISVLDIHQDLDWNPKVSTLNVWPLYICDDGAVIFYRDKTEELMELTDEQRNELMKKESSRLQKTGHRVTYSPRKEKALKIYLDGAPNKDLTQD
Summary of the method: as §1

USP48 = target: T3, USP48 (UniProt Q86UV5)
T3 sequence (whole entry): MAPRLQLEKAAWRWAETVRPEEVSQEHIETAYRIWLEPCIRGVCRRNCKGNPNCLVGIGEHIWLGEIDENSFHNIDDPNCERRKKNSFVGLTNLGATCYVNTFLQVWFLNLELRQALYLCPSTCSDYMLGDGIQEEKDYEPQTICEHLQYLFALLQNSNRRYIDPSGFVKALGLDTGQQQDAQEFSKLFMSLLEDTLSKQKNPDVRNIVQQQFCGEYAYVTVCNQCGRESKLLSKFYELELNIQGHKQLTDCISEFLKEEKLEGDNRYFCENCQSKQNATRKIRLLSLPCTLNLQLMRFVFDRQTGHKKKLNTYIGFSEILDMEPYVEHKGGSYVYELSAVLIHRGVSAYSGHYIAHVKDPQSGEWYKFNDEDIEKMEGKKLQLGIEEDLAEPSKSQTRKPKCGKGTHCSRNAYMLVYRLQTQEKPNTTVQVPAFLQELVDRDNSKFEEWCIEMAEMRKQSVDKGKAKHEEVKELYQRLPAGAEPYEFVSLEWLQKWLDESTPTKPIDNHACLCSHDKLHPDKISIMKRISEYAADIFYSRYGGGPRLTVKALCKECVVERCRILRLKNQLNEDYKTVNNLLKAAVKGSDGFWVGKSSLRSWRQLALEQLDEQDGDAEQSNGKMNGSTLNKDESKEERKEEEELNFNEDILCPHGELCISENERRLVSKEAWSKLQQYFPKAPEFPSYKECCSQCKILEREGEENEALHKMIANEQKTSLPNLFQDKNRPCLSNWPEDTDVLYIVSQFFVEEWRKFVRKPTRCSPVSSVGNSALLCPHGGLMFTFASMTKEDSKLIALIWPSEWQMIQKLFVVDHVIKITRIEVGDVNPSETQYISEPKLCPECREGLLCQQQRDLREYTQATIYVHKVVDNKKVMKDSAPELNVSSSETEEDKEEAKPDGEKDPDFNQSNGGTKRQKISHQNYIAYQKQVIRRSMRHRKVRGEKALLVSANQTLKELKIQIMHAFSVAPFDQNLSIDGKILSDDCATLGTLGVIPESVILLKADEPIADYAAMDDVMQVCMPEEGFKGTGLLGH
Summary of the method: as §1

USP5 = target: T4, USP5 (UniProt P45974)
T4 sequence (whole entry): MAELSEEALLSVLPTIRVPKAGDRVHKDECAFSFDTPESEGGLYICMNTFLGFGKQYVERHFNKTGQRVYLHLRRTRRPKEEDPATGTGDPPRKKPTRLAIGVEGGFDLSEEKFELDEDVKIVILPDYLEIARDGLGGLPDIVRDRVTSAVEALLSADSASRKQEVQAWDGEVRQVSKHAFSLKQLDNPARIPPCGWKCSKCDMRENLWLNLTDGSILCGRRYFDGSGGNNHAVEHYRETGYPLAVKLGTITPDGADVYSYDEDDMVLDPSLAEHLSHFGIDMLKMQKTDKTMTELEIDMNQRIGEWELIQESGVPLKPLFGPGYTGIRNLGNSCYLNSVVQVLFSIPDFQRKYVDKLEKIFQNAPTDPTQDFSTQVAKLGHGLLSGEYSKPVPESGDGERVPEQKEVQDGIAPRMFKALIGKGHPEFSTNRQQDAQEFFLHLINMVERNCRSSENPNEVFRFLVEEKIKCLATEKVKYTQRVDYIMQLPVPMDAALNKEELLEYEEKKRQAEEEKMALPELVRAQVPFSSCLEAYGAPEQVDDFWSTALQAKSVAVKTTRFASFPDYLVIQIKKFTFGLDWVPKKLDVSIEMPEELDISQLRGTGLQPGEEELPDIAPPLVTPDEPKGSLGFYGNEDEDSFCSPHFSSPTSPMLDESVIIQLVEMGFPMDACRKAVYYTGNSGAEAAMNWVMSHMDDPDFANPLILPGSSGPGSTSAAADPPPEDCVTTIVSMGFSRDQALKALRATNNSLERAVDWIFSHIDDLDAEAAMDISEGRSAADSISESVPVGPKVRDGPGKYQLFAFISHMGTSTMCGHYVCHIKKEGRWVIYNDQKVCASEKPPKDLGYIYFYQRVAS
Summary of the method: as §1

USP54 = USP54 (UniProt Q70EL1)
USP54, sequence (Q70EL1 whole entry): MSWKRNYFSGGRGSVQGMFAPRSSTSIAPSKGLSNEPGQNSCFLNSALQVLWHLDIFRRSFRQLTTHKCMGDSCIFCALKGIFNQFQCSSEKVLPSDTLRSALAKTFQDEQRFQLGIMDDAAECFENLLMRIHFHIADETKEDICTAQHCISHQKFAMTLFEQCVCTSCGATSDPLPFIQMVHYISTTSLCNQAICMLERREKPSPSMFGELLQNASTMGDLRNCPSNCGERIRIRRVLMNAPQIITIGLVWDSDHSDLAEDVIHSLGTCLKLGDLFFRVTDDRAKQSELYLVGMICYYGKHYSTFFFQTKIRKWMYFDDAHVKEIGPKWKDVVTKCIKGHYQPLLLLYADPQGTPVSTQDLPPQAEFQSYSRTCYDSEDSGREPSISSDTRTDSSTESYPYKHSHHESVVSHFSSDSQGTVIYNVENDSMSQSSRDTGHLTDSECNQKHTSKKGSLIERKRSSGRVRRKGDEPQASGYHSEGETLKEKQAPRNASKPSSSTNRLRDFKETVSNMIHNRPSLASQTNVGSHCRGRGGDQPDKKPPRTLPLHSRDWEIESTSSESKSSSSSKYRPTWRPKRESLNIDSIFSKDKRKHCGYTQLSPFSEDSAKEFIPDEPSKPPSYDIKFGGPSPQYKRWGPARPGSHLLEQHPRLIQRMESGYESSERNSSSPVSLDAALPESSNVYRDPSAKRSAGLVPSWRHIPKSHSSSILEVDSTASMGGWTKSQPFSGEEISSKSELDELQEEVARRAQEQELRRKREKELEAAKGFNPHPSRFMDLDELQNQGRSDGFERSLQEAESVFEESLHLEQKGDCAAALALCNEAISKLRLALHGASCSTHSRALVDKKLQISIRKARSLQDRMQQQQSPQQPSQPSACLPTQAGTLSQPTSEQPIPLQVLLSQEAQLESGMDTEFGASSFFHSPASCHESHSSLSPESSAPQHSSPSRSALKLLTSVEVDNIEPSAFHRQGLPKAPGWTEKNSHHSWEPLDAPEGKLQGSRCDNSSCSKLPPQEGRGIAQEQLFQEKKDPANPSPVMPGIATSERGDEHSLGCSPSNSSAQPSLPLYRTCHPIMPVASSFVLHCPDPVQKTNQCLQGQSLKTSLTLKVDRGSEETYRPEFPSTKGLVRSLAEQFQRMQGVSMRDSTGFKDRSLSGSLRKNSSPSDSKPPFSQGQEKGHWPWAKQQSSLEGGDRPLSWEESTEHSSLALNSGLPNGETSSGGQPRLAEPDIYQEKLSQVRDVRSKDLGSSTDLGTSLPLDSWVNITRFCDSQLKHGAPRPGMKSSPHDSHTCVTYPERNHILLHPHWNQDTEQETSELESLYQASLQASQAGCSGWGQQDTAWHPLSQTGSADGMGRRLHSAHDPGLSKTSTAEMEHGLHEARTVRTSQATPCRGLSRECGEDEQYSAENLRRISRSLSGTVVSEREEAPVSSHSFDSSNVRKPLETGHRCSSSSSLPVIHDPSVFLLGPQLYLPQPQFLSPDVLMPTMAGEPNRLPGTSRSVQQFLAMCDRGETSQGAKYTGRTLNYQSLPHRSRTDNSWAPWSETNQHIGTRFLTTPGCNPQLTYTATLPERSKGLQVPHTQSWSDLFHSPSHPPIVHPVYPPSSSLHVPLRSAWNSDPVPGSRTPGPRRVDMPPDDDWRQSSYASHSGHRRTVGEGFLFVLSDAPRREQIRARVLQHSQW
Summary of the method: as §1

USP7 = USP7 (UniProt Q93009)
USP7, sequence (Q93009 whole entry, looked up): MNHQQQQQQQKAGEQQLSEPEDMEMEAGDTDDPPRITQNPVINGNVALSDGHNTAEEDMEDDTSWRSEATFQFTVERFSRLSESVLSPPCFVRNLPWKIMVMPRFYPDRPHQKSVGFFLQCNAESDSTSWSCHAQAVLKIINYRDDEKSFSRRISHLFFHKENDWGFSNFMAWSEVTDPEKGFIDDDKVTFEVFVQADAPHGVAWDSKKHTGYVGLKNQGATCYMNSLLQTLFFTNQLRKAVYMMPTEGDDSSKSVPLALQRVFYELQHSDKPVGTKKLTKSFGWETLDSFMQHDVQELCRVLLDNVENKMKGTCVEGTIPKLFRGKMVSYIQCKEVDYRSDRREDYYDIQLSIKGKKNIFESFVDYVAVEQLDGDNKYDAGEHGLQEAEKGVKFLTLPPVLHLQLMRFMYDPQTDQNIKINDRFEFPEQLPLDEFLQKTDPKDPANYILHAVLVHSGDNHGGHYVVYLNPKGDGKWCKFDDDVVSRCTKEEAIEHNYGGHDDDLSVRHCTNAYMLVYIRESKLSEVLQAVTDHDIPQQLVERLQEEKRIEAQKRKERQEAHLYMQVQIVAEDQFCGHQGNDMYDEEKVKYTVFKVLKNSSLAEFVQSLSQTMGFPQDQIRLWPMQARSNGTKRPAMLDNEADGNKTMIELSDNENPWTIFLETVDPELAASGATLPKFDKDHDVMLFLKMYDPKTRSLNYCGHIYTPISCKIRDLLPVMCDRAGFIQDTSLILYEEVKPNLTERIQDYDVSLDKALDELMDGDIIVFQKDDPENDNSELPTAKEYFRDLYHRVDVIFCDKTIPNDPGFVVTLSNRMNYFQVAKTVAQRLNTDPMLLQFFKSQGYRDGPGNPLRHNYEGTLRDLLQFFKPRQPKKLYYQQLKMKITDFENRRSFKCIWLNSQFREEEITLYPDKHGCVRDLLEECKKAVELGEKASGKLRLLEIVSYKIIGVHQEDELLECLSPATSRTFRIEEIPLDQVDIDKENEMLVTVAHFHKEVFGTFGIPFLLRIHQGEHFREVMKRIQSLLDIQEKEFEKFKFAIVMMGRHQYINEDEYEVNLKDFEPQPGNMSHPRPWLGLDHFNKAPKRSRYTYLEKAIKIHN
Summary of the method: as §1

USP8 = target: T5, USP8 (UniProt P40818)
T5 sequence (whole entry): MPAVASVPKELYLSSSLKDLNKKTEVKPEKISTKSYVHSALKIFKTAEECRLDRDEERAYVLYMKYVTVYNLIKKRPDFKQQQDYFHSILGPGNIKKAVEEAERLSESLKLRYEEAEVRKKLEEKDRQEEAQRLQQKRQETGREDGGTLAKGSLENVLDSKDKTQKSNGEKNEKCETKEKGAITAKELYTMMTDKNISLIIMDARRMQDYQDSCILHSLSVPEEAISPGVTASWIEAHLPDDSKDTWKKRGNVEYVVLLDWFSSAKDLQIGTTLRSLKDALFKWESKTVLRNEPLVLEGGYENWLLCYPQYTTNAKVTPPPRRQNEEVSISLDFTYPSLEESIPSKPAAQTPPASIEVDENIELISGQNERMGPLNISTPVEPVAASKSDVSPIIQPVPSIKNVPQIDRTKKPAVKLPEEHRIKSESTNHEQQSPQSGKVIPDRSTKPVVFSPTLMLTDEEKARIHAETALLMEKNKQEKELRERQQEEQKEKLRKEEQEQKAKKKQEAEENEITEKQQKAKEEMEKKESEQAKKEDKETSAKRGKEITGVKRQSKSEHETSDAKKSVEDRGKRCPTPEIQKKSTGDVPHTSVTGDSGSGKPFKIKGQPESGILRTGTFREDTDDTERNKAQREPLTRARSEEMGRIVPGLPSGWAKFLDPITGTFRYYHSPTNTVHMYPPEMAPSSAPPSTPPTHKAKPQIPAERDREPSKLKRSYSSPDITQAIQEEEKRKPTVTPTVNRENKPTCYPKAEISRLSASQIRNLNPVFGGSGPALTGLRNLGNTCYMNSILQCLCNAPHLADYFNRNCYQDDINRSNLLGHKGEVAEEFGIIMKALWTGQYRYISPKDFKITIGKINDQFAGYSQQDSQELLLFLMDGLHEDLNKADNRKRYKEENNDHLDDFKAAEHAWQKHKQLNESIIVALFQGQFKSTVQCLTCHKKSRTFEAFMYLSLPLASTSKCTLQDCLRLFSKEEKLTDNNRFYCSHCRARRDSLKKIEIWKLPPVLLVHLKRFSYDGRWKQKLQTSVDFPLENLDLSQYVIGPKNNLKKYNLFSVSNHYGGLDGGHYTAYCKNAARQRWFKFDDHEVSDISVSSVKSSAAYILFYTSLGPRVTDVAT
Summary of the method: as §1

USP9X = USP9X (UniProt Q93008)
Summary of the method: as §1

UniProt O00487 = target: UniProt O00487
UniProt O00487, sequence (O00487 whole entry): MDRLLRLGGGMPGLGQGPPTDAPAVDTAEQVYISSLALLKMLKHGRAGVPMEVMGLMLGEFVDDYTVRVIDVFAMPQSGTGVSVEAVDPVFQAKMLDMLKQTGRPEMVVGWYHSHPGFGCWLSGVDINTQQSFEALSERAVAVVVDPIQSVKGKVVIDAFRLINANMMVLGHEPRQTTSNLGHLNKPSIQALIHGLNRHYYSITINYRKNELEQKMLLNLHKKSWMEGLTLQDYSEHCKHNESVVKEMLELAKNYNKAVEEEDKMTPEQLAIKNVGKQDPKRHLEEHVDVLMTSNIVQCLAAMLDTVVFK
Summary of the method: as §1

Measured: log2 ratio of Biotin-Ahx-Ub-VS probe labelling

CN(C(=O)CCl)c1nc2ccccc2s1
inactive: USP42 0.236 | USP46 -0.305 | USP47 -0.107 | USP48 -0.574 | USP5 -0.191 | USP54 -0.996 | USP7 -0.566 | USP8 -0.0186 | USP9X -0.325 | UniProt O00487 -0.00105

Reference: the supplement of paper PMC11732987, “Enantioselective OTUD7B fragment discovery through chemoproteomics screening and high-throughput optimisation” (Communications Chemistry, 2025)
